Sampled rows, rich in hits. Any-hit rate of the full collection: about 20%.
Pf growth 48h: Primary qHTS for delayed death inhibitors of the malarial parasite plastid, 48 hour incubation. Potency, µM (series often up to 28.7 µM), usual class: inhibitors. P. falciparum luciferase growth in erythrocytes, 48 h. hit rate 5.9% among 310,000. AID 504832, 2011
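Read-out is firefly luciferase luminescence from an integrated reporter in P. falciparum, so falling signal marks reduced parasite growth. Infected erythrocytes were at 2% hematocrit and 0.1% parasitemia (final) in Albumax-supplemented RPMI 1640.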
HCMV inh: qHTS Assay for inhibitors of the human cytomegalovirus (HCMV) | activity change, negative = inhibition, % at 57.5 µM | HFF cells, HCMV-luciferase reporter, 72 h; hits give low values | hit rate 4.5% among 410,000 | AID 1259415, 2018; in the data active means activity change below about -60%; inconclusive means no clear call, values can overlap the other calls; inactive means above about -39%
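Compounds were evaluated in HFFs infected with an HCMV luciferase reporter virus (MOI 1 PFU/cell). Luciferase in lysates collected 72 h post infection served as the replication measure.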
Pf growth 96h: Primary qHTS for delayed death inhibitors of the malarial parasite plastid, 96 hour incubation | AID 504834, 2011 | hit rate 6.9% among 320,000 | Potency, µM (titrated, usually from 28.7 µM), hits mostly inhibitors | P. falciparum luciferase reporter growth, 96 h
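P. falciparum expressing integrated firefly luciferase, in erythrocytes at 2% hematocrit, 0.05% parasitemia, incubated with compounds 96 h at 37 C, 5% CO2. Growth inhibition read as loss of luminescence; two-generation exposure targets delayed-death apicoplast inhibitors.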
Shiga toxin inh: A qHTS for Small Molecule Inhibitors of Shiga Toxin; Vero cells, Shiga toxin protein synthesis inhibition reporter; inhibition, % at 38.7 µM; hit rate 9.2% among 290,000; in the data active means inhibition mostly above about 28%, no sharp cut-off; inactive means mostly below about 43%
Cycloheximide cs: Cycloheximide Counterscreen for Small Molecule Inhibitors of Shiga Toxin | cell reporter, cycloheximide protein synthesis inhibition counterscreen | max response, % | AID 2314, 2010 | hit rate 12% among 300,000; in the data active means max response mostly above about 13%, no sharp cut-off; inactive means mostly below about 14%; further: read at 38.3 µM for the half of the compounds with a filed dose
Numbers stand for hits; – = inactive; ? = inconclusive; · = no result shown; [ ] = dose if it differs, or a comment. Unless noted, the call rests on the fitted dose curve; in most records, active means well fitted inhibition curve with a large enough effect; inconclusive means small, poorly fitted or top-dose-only effect, or another doubt; inactive means no such curve, though single readings can be large or run the other way.

SMILES	Pf growth 48h	HCMV inh	Pf growth 96h	Shiga toxin inh	Cycloheximide cs
O=C(CCCCn1c(=O)c2ccccc2n(Cc2ccccc2F)c1=O)NCc1ccccc1Cl	·	–	·	·	·
CCOC(=O)C(NC(C)=O)C(OC(C)=O)c1cccc([N+](=O)[O-])c1 (centres undefined)	–	–	–	–	–
CCN1CCCC1CNC(=O)c1ccc2c(c1)NC(=O)/C(=C\c1ccc(OC)c(OC)c1)S2 (centres undefined)	4.7µM	–	?	–	–
C/C(CC(=O)Nc1cc(Cl)ccc1C)=N\NC(=O)C(=O)N1CCCC1	–	–	–	–	17
COc1ccc(-n2c(-c3ccccc3)nnc2-c2ccc(Cl)cc2)cc1	–	–	–	–	–
COc1cccc(N2C(=O)C3NN=C(C(=O)CN4C(=O)c5ccccc5C4=O)C3C2=O)c1 (centres undefined)	–	–	–	–	–
CC(C)Oc1ccc(C(=O)Nc2nonc2-c2ccc(OC(C)C)cc2)cc1	·	–	·	·	·
Cc1cc(NC(=O)CCC(=O)N(CC(=O)NC2CCCC2)c2ccc(Cl)c(Cl)c2)no1	?	–	–	–	–
COc1ccc(S(=O)(=O)N2CCN(Cc3ccc4c(c3)OCO4)CC2)cc1OC	·	–	·	·	·
Cc1cccc(-n2ncc3c2CCCC3NC(=O)CN2CCCC2=O)c1C (centres undefined)	–	–	–	–	–
Cc1cc(C)cc(N(CC(=O)NCCSCc2ccccc2)S(C)(=O)=O)c1	–	–	–	–	–
CC(=O)c1cccc(NC(=O)NCc2ccccn2)c1	–	–	·	49.8	30.8
CCCNc1c(NC(=O)COc2ccc(Cl)cc2)c(=O)oc2ccccc12	0.0657µM	–	?	–	–
O=C(NCCC1=CCCCC1)c1cc2c(s1)CS(=O)(=O)C2	–	–	–	25	17
Cc1noc(C)c1S(=O)(=O)Nc1ccc(C(=O)Nc2ccc(C(C)C)cc2)cc1	·	–	·	·	·
CC[N+]1=CN(c2ccccc2)C(C)=CC1(C)C	?	–	4.15µM	–	–
c1ccc(CN2CCc3nc4ccccc4cc3C2)cc1	–	–	–	59	26
Cc1cc(C(=O)N2CCC(Cc3ccccc3)CC2)no1	–	–	15µM	–	–
COc1ccc(N2CCN(CCNS(=O)(=O)c3ccc(C)cc3)CC2)cc1	–	–	–	–	–
Clc1ccc(OCCSCc2nc3ccccc3[nH]2)cc1	?	–	?	–	–
COC(=O)[C@]1(CC(C)C)N[C@H](c2ccc(-c3ccc(F)cc3)c(OC)c2)[C@@H]2C(=O)N(C)C(=O)[C@@H]21	7.38µM	–	1.85µM	·	·
Cc1ccc(NC(=O)Nc2cccc(C)n2)cc1	–	–	–	103	49
COc1ccc(/C(C)=N/NC(=O)Cc2ccc(Cl)cc2)cc1	–	–	–	·	–
CC(C)C(=O)c1cn(CC(=O)NCc2ccco2)c2ccccc12	–	–	?	58	30
COc1ccc(CNc2nc3c(c(C(F)(F)F)n2)CCCCC3)cc1	–	·	–	–	–
SMILES	Pf growth 48h	HCMV inh	Pf growth 96h	Shiga toxin inh	Cycloheximide cs
CC(O)[C@@H](NC(=O)C1CCC(CNC(=O)[C@H](Cc2ccccc2)NC(=O)OC(C)(C)C)CC1)C(=O)O (some centres undefined)	–[0.00184 µM]	–	–	–	–
CC1=NNC(=O)c2ccccc2O1	–	–	–	–	–
Cn1ncc2c(Nc3ccc(Cl)c(Cl)c3)ncnc21	–	–	–	–	36.2
COc1cc(Cl)cc(/C=C/c2ccc3cccc(O)c3n2)c1OC	·	?	–	–	–
O=C(NC(Cc1ccccc1)C(=O)O)/C(=C\c1ccc(F)cc1)NC(=O)c1ccccc1 (centres undefined)	–	–	?	–	–
CCC1Oc2ccccc2N(CC(=O)NCCc2ccc(OC)c(OC)c2)C1=O (centres undefined)	?	?	3.3µM	–	–
CC(C)(C)c1ccc(OCc2nc(-c3ccccn3)no2)c(Br)c1	–	–	–	96	84
O=C(NCc1ccc2c(c1)OCO2)c1nc(S(=O)(=O)Cc2ccccc2)ncc1Cl	–	-103.0	–	–	27.1
Cn1nc(C(F)(F)F)c(C(=O)Nc2ccc(F)cc2F)c1Sc1cccc(C(F)(F)F)c1	9.3µM	–	8.3µM	–	–
Cc1ccc(-c2nnc(NCc3nc4ccccc4[nH]3)c3ccccc23)cc1S(=O)(=O)N1CCOCC1	11.7µM	·	2.62µM	–	–
O=C(NCCc1cn2ccccc2n1)c1cc(COc2c(F)cccc2F)on1	–	?	–	–	17.1
COc1ccc(NC(=O)CNS(=O)(=O)c2ccc(Cl)cc2)cc1	–	–	–	–	16.3

Screening results deposited in PubChem BioAssay by National Center for Advancing Translational Sciences (NCATS).
